Measured values taken from ChEMBL document CHEMBL1961873, “Compounds: GSK PKIS; Assays: Nanosyn kinase panel” (2012).

Assays:
[1] = target: Serine/threonine-protein kinase MARK2 (Homo sapiens) (UniProt Q7KZI7); conditions: at 1 µM
[2] = target: PAS domain-containing serine/threonine-protein kinase (Homo sapiens) (UniProt Q96RG2); conditions: at 0.1 µM
[3] = target: PAS domain-containing serine/threonine-protein kinase (Homo sapiens) (UniProt Q96RG2); conditions: at 1 µM
[4] = target: Phosphorylase b kinase gamma catalytic chain, skeletal muscle/heart isoform (Homo sapiens) (UniProt Q16816); conditions: at 0.1 µM
Sequence of Phosphorylase b kinase gamma catalytic chain, skeletal muscle/heart isoform (Homo sapiens) (Q16816 whole entry, looked up, canonical isoform): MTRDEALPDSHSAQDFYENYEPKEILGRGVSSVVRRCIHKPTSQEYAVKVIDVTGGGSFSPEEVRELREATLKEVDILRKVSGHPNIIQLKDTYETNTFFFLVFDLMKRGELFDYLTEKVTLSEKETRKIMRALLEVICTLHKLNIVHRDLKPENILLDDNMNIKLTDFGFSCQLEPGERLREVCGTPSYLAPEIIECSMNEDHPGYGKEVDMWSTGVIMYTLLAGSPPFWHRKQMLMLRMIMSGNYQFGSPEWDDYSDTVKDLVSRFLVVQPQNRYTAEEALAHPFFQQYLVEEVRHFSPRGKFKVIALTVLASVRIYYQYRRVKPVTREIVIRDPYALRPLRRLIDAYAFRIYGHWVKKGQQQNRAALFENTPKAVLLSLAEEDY

[5] = target: Phosphorylase b kinase gamma catalytic chain, skeletal muscle/heart isoform (Homo sapiens) (UniProt Q16816); conditions: at 1 µM
[6] = target: T1, Phosphorylase b kinase gamma catalytic chain, liver/testis isoform (Homo sapiens) (UniProt P15735); conditions: at 0.1 µM
T1 sequence (whole entry): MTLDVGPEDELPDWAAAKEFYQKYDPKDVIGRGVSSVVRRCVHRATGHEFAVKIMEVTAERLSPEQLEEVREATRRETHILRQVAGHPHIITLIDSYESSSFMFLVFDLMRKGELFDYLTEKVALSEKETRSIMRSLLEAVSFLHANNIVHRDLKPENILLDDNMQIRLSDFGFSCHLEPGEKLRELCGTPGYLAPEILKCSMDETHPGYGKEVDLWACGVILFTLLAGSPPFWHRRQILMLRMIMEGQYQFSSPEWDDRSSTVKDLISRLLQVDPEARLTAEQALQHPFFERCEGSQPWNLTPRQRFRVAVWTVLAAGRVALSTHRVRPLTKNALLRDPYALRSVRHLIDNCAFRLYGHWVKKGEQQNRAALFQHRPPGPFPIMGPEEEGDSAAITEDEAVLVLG

[7] = target: T1, Phosphorylase b kinase gamma catalytic chain, liver/testis isoform (Homo sapiens); conditions: at 1 µM
[8] = target: Serine/threonine-protein kinase pim-1 (Homo sapiens) (UniProt P11309); conditions: at 0.1 µM
Sequence of Serine/threonine-protein kinase pim-1 (Homo sapiens) (P11309 whole entry, looked up): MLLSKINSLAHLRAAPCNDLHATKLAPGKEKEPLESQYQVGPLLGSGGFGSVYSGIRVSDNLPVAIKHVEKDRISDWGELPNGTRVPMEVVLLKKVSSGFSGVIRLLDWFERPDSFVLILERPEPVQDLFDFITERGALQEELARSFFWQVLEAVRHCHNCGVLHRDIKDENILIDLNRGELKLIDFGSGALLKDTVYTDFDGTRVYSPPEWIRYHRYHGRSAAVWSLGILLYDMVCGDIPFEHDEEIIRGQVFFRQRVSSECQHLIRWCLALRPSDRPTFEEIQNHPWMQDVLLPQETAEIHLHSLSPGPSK

[9] = target: Serine/threonine-protein kinase pim-1 (Homo sapiens) (UniProt P11309); conditions: at 1 µM
[10] = target: Serine/threonine-protein kinase pim-2 (Homo sapiens) (UniProt Q9P1W9); conditions: at 0.1 µM
Sequence of Serine/threonine-protein kinase pim-2 (Homo sapiens) (Q9P1W9 whole entry, looked up): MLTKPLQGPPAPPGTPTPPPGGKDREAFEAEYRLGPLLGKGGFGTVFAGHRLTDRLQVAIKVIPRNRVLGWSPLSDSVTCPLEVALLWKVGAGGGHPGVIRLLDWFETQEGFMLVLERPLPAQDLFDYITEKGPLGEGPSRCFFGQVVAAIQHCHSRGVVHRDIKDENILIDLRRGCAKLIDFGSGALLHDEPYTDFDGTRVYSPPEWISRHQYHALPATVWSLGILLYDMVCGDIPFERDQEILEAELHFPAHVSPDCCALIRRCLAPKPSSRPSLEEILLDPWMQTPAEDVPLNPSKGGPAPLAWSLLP

[11] = target: Serine/threonine-protein kinase pim-2 (Homo sapiens) (UniProt Q9P1W9); conditions: at 1 µM
[12] = target: Serine/threonine-protein kinase pim-3 (Homo sapiens) (UniProt Q86V86); conditions: at 0.1 µM
[13] = target: Serine/threonine-protein kinase pim-3 (Homo sapiens) (UniProt Q86V86); conditions: at 1 µM
[14] = target: T2, MAP kinase-activated protein kinase 5 (Homo sapiens) (UniProt Q8IW41); conditions: at 0.1 µM
T2 sequence (whole entry): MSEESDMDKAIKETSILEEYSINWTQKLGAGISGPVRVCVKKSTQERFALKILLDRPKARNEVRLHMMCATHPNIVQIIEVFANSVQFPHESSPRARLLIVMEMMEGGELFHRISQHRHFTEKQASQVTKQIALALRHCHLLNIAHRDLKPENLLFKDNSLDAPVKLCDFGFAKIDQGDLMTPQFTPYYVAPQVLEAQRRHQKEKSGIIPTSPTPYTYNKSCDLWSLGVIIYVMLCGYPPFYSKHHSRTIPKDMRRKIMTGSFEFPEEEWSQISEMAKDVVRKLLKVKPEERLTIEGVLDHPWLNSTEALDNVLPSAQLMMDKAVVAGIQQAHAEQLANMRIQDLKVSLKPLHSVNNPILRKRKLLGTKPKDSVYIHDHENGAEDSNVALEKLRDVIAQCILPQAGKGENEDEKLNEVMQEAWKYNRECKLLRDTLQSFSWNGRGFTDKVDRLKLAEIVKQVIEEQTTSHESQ

[15] = target: T2, MAP kinase-activated protein kinase 5 (Homo sapiens); conditions: at 1 µM
[16] = target: Serine/threonine-protein kinase SIK1 (Homo sapiens) (UniProt P57059); conditions: at 0.1 µM
[17] = target: Serine/threonine-protein kinase SIK1 (Homo sapiens) (UniProt P57059); conditions: at 1 µM
[18] = target: Serine/threonine-protein kinase SIK2 (Homo sapiens) (UniProt Q9H0K1); conditions: at 0.1 µM
Sequence of Serine/threonine-protein kinase SIK2 (Homo sapiens) (Q9H0K1 whole entry, looked up): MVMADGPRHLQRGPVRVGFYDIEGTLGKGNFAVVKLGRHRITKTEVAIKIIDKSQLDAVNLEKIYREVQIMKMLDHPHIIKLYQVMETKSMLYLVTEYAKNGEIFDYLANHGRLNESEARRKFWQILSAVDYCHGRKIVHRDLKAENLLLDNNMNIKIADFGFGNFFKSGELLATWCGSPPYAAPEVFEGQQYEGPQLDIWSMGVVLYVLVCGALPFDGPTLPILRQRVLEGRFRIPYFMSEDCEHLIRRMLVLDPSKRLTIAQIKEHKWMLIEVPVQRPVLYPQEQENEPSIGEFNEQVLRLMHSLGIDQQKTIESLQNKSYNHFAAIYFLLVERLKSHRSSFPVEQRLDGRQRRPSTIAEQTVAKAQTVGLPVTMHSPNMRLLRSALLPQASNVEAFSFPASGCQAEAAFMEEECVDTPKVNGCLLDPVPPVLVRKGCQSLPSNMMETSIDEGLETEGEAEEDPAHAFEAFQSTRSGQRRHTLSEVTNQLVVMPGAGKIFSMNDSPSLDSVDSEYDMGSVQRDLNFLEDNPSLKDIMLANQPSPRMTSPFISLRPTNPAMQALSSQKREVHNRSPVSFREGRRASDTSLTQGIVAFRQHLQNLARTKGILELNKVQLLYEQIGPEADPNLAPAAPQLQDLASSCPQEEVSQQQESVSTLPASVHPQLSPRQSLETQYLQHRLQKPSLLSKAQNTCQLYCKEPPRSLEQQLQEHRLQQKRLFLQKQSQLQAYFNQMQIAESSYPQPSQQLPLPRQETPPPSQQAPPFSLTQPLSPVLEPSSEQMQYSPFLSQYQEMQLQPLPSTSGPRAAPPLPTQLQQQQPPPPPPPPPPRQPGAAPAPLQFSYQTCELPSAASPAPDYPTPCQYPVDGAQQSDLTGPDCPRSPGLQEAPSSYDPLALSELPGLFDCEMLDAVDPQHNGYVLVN

[19] = target: Serine/threonine-protein kinase SIK2 (Homo sapiens) (UniProt Q9H0K1); conditions: at 1 µM
[20] = target: T3, Serine/threonine-protein kinase TBK1 (Homo sapiens) (UniProt Q9UHD2); conditions: at 0.1 µM;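 note: values are the mean TBK1 inhibition, taken from the GSK PKIS screening data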
T3 sequence (whole entry): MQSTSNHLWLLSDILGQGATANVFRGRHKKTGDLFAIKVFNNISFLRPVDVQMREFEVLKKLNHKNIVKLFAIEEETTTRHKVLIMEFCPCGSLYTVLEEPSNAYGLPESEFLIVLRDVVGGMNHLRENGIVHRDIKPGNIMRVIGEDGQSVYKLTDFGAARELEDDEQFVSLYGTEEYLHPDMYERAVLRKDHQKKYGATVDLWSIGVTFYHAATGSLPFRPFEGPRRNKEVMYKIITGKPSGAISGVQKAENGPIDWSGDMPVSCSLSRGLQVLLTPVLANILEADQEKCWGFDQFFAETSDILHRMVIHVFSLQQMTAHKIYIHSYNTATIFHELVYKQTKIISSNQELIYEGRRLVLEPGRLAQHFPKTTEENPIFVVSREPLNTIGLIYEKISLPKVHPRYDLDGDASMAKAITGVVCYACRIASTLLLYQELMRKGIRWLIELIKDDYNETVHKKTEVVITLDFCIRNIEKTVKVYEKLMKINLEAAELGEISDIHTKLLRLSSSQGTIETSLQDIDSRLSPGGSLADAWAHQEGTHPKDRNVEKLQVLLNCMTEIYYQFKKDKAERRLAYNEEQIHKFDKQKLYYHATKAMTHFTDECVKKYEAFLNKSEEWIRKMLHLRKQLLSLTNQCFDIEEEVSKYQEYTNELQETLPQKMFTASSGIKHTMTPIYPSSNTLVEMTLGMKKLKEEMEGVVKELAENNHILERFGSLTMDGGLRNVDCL

Sequence of PAS domain-containing serine/threonine-protein kinase (Homo sapiens) (Q96RG2 whole entry, the tested form may be a part, canonical isoform): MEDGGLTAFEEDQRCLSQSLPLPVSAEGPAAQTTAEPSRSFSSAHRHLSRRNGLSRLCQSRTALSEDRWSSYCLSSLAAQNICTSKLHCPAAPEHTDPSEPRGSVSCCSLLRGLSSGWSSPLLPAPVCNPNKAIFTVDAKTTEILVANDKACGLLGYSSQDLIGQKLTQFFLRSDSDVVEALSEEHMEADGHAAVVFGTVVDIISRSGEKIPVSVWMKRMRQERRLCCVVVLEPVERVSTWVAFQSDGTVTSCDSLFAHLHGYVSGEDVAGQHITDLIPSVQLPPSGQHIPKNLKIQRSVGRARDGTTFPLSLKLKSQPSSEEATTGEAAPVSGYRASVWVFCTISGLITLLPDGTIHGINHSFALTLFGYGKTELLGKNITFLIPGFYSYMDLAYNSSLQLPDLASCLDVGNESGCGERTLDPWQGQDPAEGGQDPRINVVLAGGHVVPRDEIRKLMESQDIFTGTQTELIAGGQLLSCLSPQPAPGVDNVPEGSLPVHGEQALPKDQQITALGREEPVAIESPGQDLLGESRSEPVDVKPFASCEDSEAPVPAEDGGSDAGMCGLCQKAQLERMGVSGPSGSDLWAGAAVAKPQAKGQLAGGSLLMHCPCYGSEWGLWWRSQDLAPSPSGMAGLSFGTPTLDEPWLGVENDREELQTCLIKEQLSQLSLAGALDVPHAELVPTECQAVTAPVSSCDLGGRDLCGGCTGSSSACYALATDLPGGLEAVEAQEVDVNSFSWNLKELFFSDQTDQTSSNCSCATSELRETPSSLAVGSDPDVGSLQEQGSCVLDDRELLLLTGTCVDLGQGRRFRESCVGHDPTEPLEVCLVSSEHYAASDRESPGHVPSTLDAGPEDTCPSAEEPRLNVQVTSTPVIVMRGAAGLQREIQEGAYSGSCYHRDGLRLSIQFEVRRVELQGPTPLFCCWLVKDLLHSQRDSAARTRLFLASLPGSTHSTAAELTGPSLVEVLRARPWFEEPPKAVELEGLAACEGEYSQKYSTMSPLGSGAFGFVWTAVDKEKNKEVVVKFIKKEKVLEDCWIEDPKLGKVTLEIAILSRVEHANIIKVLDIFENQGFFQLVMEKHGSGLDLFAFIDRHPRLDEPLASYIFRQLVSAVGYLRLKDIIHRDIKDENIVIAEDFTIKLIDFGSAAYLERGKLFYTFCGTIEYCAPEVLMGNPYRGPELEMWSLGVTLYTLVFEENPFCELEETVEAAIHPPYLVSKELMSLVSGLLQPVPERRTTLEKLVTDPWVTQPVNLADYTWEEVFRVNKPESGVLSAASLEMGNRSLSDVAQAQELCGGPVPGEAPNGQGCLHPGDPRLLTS
Sequence of Serine/threonine-protein kinase MARK2 (Homo sapiens) (Q7KZI7 whole entry, the tested form may be a part): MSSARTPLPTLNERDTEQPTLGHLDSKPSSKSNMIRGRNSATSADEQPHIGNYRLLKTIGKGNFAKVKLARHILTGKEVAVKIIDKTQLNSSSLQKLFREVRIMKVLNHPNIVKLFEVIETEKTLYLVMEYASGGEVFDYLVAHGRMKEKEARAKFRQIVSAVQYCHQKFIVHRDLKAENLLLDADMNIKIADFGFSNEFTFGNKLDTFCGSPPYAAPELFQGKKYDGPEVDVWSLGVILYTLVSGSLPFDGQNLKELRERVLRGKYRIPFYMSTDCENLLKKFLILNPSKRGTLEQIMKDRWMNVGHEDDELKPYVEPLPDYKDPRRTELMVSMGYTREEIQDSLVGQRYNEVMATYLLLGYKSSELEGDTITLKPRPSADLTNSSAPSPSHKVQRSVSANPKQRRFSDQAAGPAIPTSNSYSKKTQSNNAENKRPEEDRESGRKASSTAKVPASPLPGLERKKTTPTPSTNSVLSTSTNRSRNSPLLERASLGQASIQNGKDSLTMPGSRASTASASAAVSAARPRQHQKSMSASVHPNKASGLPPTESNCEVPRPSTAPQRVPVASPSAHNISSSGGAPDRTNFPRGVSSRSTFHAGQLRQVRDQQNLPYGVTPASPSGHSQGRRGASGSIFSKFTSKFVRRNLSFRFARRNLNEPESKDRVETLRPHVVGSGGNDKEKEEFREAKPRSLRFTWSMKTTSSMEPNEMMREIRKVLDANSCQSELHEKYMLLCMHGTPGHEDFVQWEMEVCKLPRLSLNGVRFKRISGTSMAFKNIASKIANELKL

Work on `COc1cccc(-n2cnc3c(N/N=C/c4ccncc4)ncnc32)c1` yielded an inhibition [1] of 4.05%, an inhibition [2] of 1.87% and an inhibition [3] of 4.15%. The inhibition [4] was -0.02%, the inhibition [5] was 2.55% and the inhibition [6] was 1.83%. It also gave an inhibition [7] of 6.48%, an inhibition [8] of -0.24% and an inhibition [9] of -0.03%. It also gave an inhibition [10] of -3.51%, an inhibition [11] of -3.43% and an inhibition [12] of 3.67%. The inhibition [13] was 6.5%, the inhibition [14] was 0.59% and the inhibition [15] was 2.56%. It also gave an inhibition [16] of 1.88%, an inhibition [17] of 12% and an inhibition [18] of 9.07%. It also gave an inhibition [19] of 34.1% and an inhibition [20] of 0.99%.

Molecule `NS(=O)(=O)c1ccc(N/N=C2\C(=O)Nc3ccc(C(=O)NCCCn4ccnc4)cc32)cc1` has an inhibition [1] of 9.93%, an inhibition [2] of 0.17% and an inhibition [3] of 2.55%. For the same molecule, the inhibition [4] was 9.94%, the inhibition [5] was 25.8% and the inhibition [6] was 3.91%. It also gave an inhibition [7] of 10%, an inhibition [8] of 2.53% and an inhibition [9] of 15.6%. For the same molecule, the inhibition [10] was 0.82%, the inhibition [11] was 7.42% and the inhibition [12] was 3.06%. The inhibition [13] was 18.9%, the inhibition [14] was 1.4% and the inhibition [15] was 4.54%. The inhibition [16] was 7.49%, the inhibition [17] was 13.9% and the inhibition [18] was 9.61%. For the same molecule, the inhibition [19] was 12.7% and the inhibition [20] was 3.93%.

In the case of `Fc1ccc(-c2ncn(C3CCNCC3)c2-c2ccnc(Oc3ccc4c(c3)OCO4)n2)cc1`, the inhibition [1] is reported as 2.68%, the inhibition [2] is reported as 0.16% and the inhibition [3] is reported as 1.32%. The inhibition [4] was 6.43%, the inhibition [5] was 6.48% and the inhibition [6] was 7.66%. The inhibition [7] was 5.8%, the inhibition [8] was 0.83% and the inhibition [9] was 2.07%. It also gave an inhibition [10] of -0.04%, an inhibition [11] of 0.71% and an inhibition [12] of 0.14%. For the same molecule, the inhibition [13] was 1.3%, the inhibition [14] was 2.12% and the inhibition [15] was 2.05%. For the same molecule, the inhibition [16] was 5.99%, the inhibition [17] was 6.9% and the inhibition [18] was 2.25%. The inhibition [19] was 18.5% and the inhibition [20] was 2.29%.

`Cc1ccc(C(=O)NC2CCC2)cc1-c1ccc(C(=O)NCC2CC2)cc1` gave an inhibition [1] of 0.79%, an inhibition [2] of 0.3% and an inhibition [3] of -1.21%. It also gave an inhibition [4] of 2.32%, an inhibition [5] of 2.85% and an inhibition [6] of 3.61%. For the same molecule, the inhibition [7] was 2%, the inhibition [8] was 0.78% and the inhibition [9] was 1.55%. The inhibition [10] was -0.51%, the inhibition [11] was -0.13% and the inhibition [12] was -0.5%. The inhibition [13] was 0.14%, the inhibition [14] was 0.63% and the inhibition [15] was -0.21%. The inhibition [16] was 6.34%, the inhibition [17] was 3.12% and the inhibition [18] was 1.33%. The inhibition [19] was 0.45% and the inhibition [20] was 1.61%.

With `COc1ccc2cc(-c3c(-c4ccncc4)nc(-c4ccc([S+](C)[O-])cc4C)n3C)ccc2c1` (stereo not given) the inhibition [1] was -1.74%, the inhibition [2] was -0.31% and the inhibition [3] was -0.06%. It also gave an inhibition [4] of -0.07%, an inhibition [5] of 0.13% and an inhibition [6] of -1.33%. For the same molecule, the inhibition [7] was -1.4%, the inhibition [8] was 0.66% and the inhibition [9] was 0.72%. It also gave an inhibition [10] of -0.27%, an inhibition [11] of 0.03% and an inhibition [12] of 0.41%. For the same molecule, the inhibition [13] was 0.9%, the inhibition [14] was -0.74% and the inhibition [15] was -0.31%. It also gave an inhibition [16] of -2.25%, an inhibition [17] of 3.56% and an inhibition [18] of -6.12%. It also gave an inhibition [19] of -0.83% and an inhibition [20] of 0.16%.

In the case of `CCc1ccc(Oc2nccc(-c3c(-c4ccc(F)cc4)ncn3C3CCNCC3)n2)cc1`, the inhibition [1] is reported as 4.62%, the inhibition [2] is reported as -0.7% and the inhibition [3] is reported as 0.69%. The inhibition [4] was 1.39%, the inhibition [5] was 2.98% and the inhibition [6] was 5.05%. The inhibition [7] was 5.44%, the inhibition [8] was 2.14% and the inhibition [9] was 1.74%. For the same molecule, the inhibition [10] was 0.08%, the inhibition [11] was 0.04% and the inhibition [12] was 1.11%. The inhibition [13] was 3.63%, the inhibition [14] was 1.38% and the inhibition [15] was 2%. It also gave an inhibition [16] of 5.66%, an inhibition [17] of 14.7% and an inhibition [18] of 3.65%. The inhibition [19] was 19.4% and the inhibition [20] was 4.53%.
